Inconclusive results are not listed. Unmarked numbers belong to inactive results. Active and inactive are the calls of the source. Calls follow the shape of the dose curve; as a rule, active = well fitted cell-killing curve with a large enough effect; inconclusive = small, poorly fitted or top-dose-only effect, or effect the other way; inactive = flat fitted curve, though single readings scatter.
Test system: CAOV3
Assay: Primary qHTS to identify gynecologic anti-cancer compounds using libraries of approved drugs and bioactive compounds (AID 1345084); also: nearly all actives have a fitted effect of over 55% in size
Details: Gynecologic cancer cell panel viability, ATPlite luminescence, 48 h; series mostly up to 57.5 µM; activity change, negative = cytotoxicity: at the top concentration
Text: National Center for Advancing Translational Sciences [NCATS] Assay Overview: Chemotherapeutic drug responses vary from cancer to cancer and from patient to patient. These variations could be caused by a number of factors including patient genomic background, tumor mutations, tumor heterogeneity, and aspects of drug treatment. Chemotherapeutic drug resistance is also a common issue and can lead to ineffective treatment and patient death. Here we have profiled the cell killing effects of thousands of compounds to characterize the responses in three gynecological cancers, identify cancer-selective compounds, and understand the diversity of responses to these compounds from pan-cancer suppressors to single cell line selective compounds. In this assay, we screened a 7,914 compound drug library that included approved drug and bioactive compounds in six ovarian, three cervical, and […] placental cancer cell lines using the ATPlite assay for cell viability. […] The cervical cancer cell lines included HeLa, Ca Ski, and C-33 A. The placental cancer cell lines included JEG-3. HEK 293T cells were used as the control cell line to determine the selectivity index. ATPlite is a luminescence based assay reliant on the conversion of a luciferase substrate to light in the presence of ATP. As a cytotoxic compound will suppress growth and decrease the number of cells, the concentration of ATP will decrease, and less light signal will be detected in the well.
Assay Protocol Summary: 1,000 cells in 4 uL of media were dispensed into white, solid bottom 1536-well plates using a Multidrop Combi (Thermo Scientific). The Assay plates were incubated for 16 hours at 37 C with 5% CO2 in assay plates, followed by the addition of 23 nL of DMSO or drug dissolved in DMSO. Each compound was assayed in five concentrations (0.092, 0.46, 2.3, 11.5, and 57.5 uM), using the automated Wako 1536 Pin Tool workstation and incubated at 37 C with 5% CO2 48 hours. 4 uL of ATPlite, the ATP monitoring reagent, was then added to the each well of the assay plates using the Multidrop Combi reagent dispenser followed by incubation for 15 minutes at room temperature. The resulting luminescence was measured using the ViewLux plate reader.
% is scaled to controls: 0 for no effect and ±100 for the full control effect.

| Compound | Potency | activity change, negative = cytotoxicity |
| --- | --- | --- |
| C[C@@H]1CN(c2c(F)c(F)c3c(=O)c(C(=O)O)cn(C4CC4)c3c2F)C[C@H](C)N1 | inactive | – |
| C#CCN(C)Cc1ccccc1 | – | 11.2% |
| O=C(O)c1ccccc1O | – | -6.09% |
| Cc1cc(C(C#N)c2ccc(Cl)cc2)c(Cl)cc1NC(=O)c1cc(I)cc(I)c1O (stereo not given) | inactive | – |
| N[C@H](C(=O)O)c1ccc(O)cc1 | – | 2.02% [at 25.3 µM] |
| CCn1cc(C(=O)O)c(=O)c2cnc(N3CCNCC3)nc21 | – | 14.3% |
| c1ccc2c(CC3=NCCN3)cccc2c1 | – | -28% |
| CN1CCOC(c2ccccc2)c2ccccc2C1 (stereo not given) | inactive | – |
| CC/C=C(\C(=O)N[C@@H]1C(=O)N2C(C(=O)OCOC(=O)C(C)(C)C)=C(COC(N)=O)CS[C@H]12)c1csc(N)n1 | inactive | – |
| CCCc1c(OCCCCc2nn[nH]n2)ccc(C(C)=O)c1O | – | 10.4% |
| CC(C)(C)C(=O)C(Oc1ccc(Cl)cc1)n1ccnc1 (stereo not given) | inactive | – |
| C[C@H]1O[C@@H](n2cc(F)c(=O)[nH]c2=O)[C@H](O)[C@@H]1O | – | -5.26% |
| NCCNCCNCCNCCN | – | 11.8% [at 11.6 µM] |
| O=C1O[C@H](CO)[C@@H](O)[C@H](O)[C@H]1O | – | -3.17% |
| Oc1cccc(O)c1 | – | -0.905% |
| C[C@]12CC[C@@H]3c4ccc(O)cc4CC[C@H]3[C@@H]1CCC2=O | – | 3.22% |
| Cc1cc(CC(=O)O)n(C)c1C(=O)c1ccc(Cl)cc1 | – | 2.38% |
| CN1CCC[C@@H]1Cc1c[nH]c2ccc(CCS(=O)(=O)c3ccccc3)cc12 | inactive | – |
| Cc1cccc(Nc2cc(Cl)nc(SCC(=O)O)n2)c1C | – | -0.423% |
| COc1ccc2c(c1)C(=O)N(CCc1ccc(S(=O)(=O)NC(=O)NC3CCCCC3)cc1)C(=O)C2(C)C | inactive | – |

| Compound | Potency | activity change, negative = cytotoxicity |
| --- | --- | --- |
| O=C(Oc1ccccc1C(=O)O)c1ccccc1O | – | -1.84% |
| O=C(O)[C@H](O)c1ccccc1 | – | 4.13% |
| CCCCOC(=O)c1ccc(O)cc1 | – | 0.469% |
| NS(=O)(=O)c1cc2c(cc1C(F)(F)F)NC(Cc1ccccc1)NS2(=O)=O (stereo not given) | – | 12% |
| CN(C)CC[C@@H](c1ccc(Cl)cc1)c1ccccn1 | – | 0.218% |
| O=C(CCCN1CCN(c2ccccn2)CC1)c1ccc(F)cc1 | inactive | – |
| CC(=O)Oc1c(C)c(C)c2c(c1C)CC[C@@](C)(CCC[C@H](C)CCC[C@H](C)CCCC(C)C)O2 | – | 2.01% |
| NCCNCCNCCN | – | -15.2% |
| NC(=O)NC(=O)Cc1ccccc1 | – | -0.489% |
| CC1=C(C/C=C(\C)CCC[C@H](C)CCC[C@H](C)CCCC(C)C)C(=O)c2ccccc2C1=O | – | 1.95% |
| C=CCn1c(=O)n([C@@H]2O[C@H](CO)[C@@H](O)[C@H]2O)c2nc(N)[nH]c(=O)c21 | – | 11.1% |
| C[C@]12CC[C@@H]3c4ccc(O)cc4CC[C@H]3[C@@H]1CC[C@@H]2OC(=O)CCC1CCCC1 | inactive | – |
| CCCCN1CCCC[C@H]1C(=O)Nc1c(C)cccc1C | inactive | – |
| CC(=O)c1ccc2c(c1)N(CCCN(C)C)c1ccccc1S2 | – | -1.06% |
| CC(C)(C)NCC(O)COc1ccc(NC(=O)NC2CCCCC2)cc1 (stereo not given) | – | 20.7% |
| O=c1cc(CO)occ1O | – | 12.7% |
| Cc1cccc(C)c1NC(=O)CN(CC(=O)O)CC(=O)O | – | -12% |
| C[C@@H]1CCN(C(=O)[C@H](CCCN=C(N)N)NS(=O)(=O)c2cccc3c2NC[C@H](C)C3)[C@@H](C(=O)O)C1 | – | 3.55% |
| CN(C)CCCN1c2ccccc2CCc2ccccc21 | – | -6.03% |
| O=C(O)c1ccccc1-c1ccc(C(F)(F)F)cc1 | – | 6.82% |
